# Assay results as given in PubChem BioAssay (NCATS).
# Results filed as inconclusive are left out. A number with no mark means an inactive call. The call rests on the fitted dose curve; in most records, active means well fitted cell-killing curve with a large enough effect; inconclusive means small, poorly fitted or top-dose-only effect, or effect the other way; inactive means flat fitted curve, though single readings scatter. Where a SMILES comes first, the peptide text is derived from it.
# Tested on: Hek293T
# Experiment: Primary qHTS to identify gynecologic anti-cancer compounds using libraries of approved drugs and bioactive compounds (AID 1345084); further: nearly all actives have a fitted effect of over 55% in size
# Conditions: Gynecologic cancer cell panel viability, ATPlite luminescence, 48 h, control line for the selectivity index; series mostly up to 57.5 µM; activity change, negative = cytotoxicity: at the top concentration
# How it was run: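 ATP-based viability (ATPlite), 1,000 cells/well, 16 h pre-incubation, 48 h compound at 37 C, 5% CO2, 15 min RT before read.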
# On the % scale 0 is the no-effect control and ±100 the full control effect.
row,SMILES,"activity change, negative = cytotoxicity"
1,CCC(C)/C=C(C)/C=C/C1=CC2=C(Cl)C(=O)C(C)(OC(C)=O)C(=O)C2=CN1C(CC(=O)O)C(=O)O (configuration not stated),11.1% [at 25.3 µM]
2,CC(C)[C@](O)(c1ccc2cc(OC(F)F)c(OC(F)F)cc2c1)c1cn[nH]n1,5.91%
3,COc1cc(C(=O)OC[C@H]2O[C@@H](OC(C)(C)C(=O)O)[C@H](O)[C@@H](O)[C@@H]2O)cc(OC)c1O,4.76% [at 25.3 µM]
4,COc1cc(C(C)=O)ccc1O[C@@H]1O[C@H](CO)[C@@H](O)[C@H](O)[C@H]1O,0.273% [at 38.5 µM]
5,CC1(C)C(=O)CCC2(C)C1C(O)C=C1COC(=O)C12O (configuration not stated),-0.973%
6,COc1cc(/C=C/c2ccccc2)c(C(=O)O)c(O)c1CC=C(C)C,-1.69% [at 38.5 µM]
7,CCC(C)C(C(=O)O)N1Cc2c(OCC=C(C)C)c(C)c(OC)c(C(=O)O)c2C1=O (configuration not stated),7.34% [at 25.3 µM]
8,COC(=O)C1=CO[C@@H](O[C@@H]2O[C@H](CO)[C@@H](O)[C@H](O)[C@H]2O)[C@@H]2[C@@H](CO)[C@@H](O)C(O)[C@H]12 (some centres not stated),9.18% [at 25.3 µM]
9,CC(C)C[C@H](NC(=O)[C@@H]1O[C@H]1C(=O)O)C(=O)NCCCCN=C(N)N,-1.03%
10,C[C@@H]1O[C@@H](OC[C@H]2O[C@@H](OCc3ccccc3)[C@H](O)[C@@H](O)[C@@H]2O)[C@H](O)[C@H](O)[C@H]1O,7.13% [at 25.3 µM]
11,CNC(=O)c1ccc2c(c1)CCO[C@H]2CCN1CCN(c2ccc(C(N)=O)cc2)CC1,-1.15%
12,COC(=O)C1=COC(OC2OC(CO)C(O)C(O)C2O)C2C(COC(=O)/C=C/c3ccc(O)c(O)c3)C(O)C(O)C12 (configuration not stated),-1.92% [at 25.3 µM]
13,CC(C)C1NC(=O)CNC(=O)C2CCCN2C(=O)C(Cc2c[nH]c3ccccc23)NC(=O)CNC(=O)C(Cc2ccc(O)cc2)NC(=O)CNC1=O (configuration not stated) (cyclo(GVGYGWP); configuration not given here),1.82% [at 25.3 µM]
14,CC(C)c1ccc2c(c1)C(=O)CC1C(C)(C(=O)O)CCCC21C (configuration not stated),2.56% [at 38.5 µM]
15,C=C1CCC2(C(=O)OC3OC(CO)C(O)C(O)C3O)CCC3(C)C(=CCC4C5(C)CCC(OC6OC(CO)C(OC7OC(C)C(O)C(O)C7O)C(OC7OCC(O)C(O)C7O)C6O)C(C)(C)C5CCC43C)C2C1 (configuration not stated),6.11% [at 11.6 µM]
16,C=C1CC2C(C)(CCC(=O)O)C(C(C)(C)O)CCC2(C)C2(C(=O)OC)C(=O)C(C)(O)C(=O)C12C (configuration not stated),1.66% [at 25.3 µM]
17,COc1ccc(-n2c(SCC#N)nc3sc4c(c3c2=O)CCCC4)cc1,10.7%
